What all share (assay): NCI-60 one-dose screen, 48 h (100 = growth as untreated, 0 = no growth, -100 = all killed)
In one assay the test system is HCT-15 colon. To be noted: 10 µM unless noted.
Another assay has as its system HT29 colon. To be noted: 10 µM unless noted.
Another assay relates to SNB-75 CNS. Particulars: 10 µM unless noted.
The test system of a further assay is SNB-19 CNS. To be noted: 10 µM unless noted.
A further assay relates to U251 CNS. Particulars: 10 µM unless noted.
A further assay concerns PC-3 prostate. To be noted: 10 µM unless noted.
A further assay deals with SK-MEL-5 melanoma. Particulars: 10 µM unless noted.
Another assay relates to UACC-62 melanoma. Particulars: 10 µM unless noted.
The subject of a further assay is LOX IMVI melanoma. To be noted: 10 µM unless noted.
A further assay has as its system SK-MEL-28 melanoma. Particulars: 10 µM unless noted.
The next assay has as its system SK-MEL-2 melanoma. Particulars: 10 µM unless noted.
A further assay relates to SN12C renal. To be noted: 10 µM unless noted.
The subject of the next assay is UO-31 renal. Particulars: 10 µM unless noted.
Another assay has as its system TK-10 renal. Particulars: 10 µM unless noted.
A further assay relates to ACHN renal. To be noted: 10 µM unless noted.
A further assay concerns CAKI-1 renal. To be noted: 10 µM unless noted.
In the next assay the test system is A498 renal. Particulars: 10 µM unless noted.
The test system of the next assay is CCRF-CEM leukemia. To be noted: 10 µM.
For another assay, the system named is MOLT-4 leukemia. To be noted: 10 µM unless noted.
A further assay has as its system EKVX NSCLC. To be noted: 10 µM.

About 83,000 compounds went through this panel and 20% of them were active in at least one assay; those are over-represented in the sample as a whole.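 A percent growth of 40 corresponds to 60% growth inhibition; 0 means no net growth; -100 means all cells died. Active threshold: below 10.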 A number with no mark means an inactive call. The source made the active and inactive calls.

Regarding `O=C(NCCNCCO)c1cc([N+](=O)[O-])cc([N+](=O)[O-])c1O`, the growth was 106% in the assay on HCT-15 colon; 104% in the assay with HT29 colon; 102% in the assay with SNB-75 CNS; 102% in the assay on SNB-19 CNS; 99.3% in the assay on U251 CNS; 99.7% with PC-3 prostate. The growth with SK-MEL-5 melanoma was 103%; in the assay with UACC-62 melanoma, 101%; in the assay with LOX IMVI melanoma, 99.1%; with SK-MEL-28 melanoma, 106%; in the assay with SK-MEL-2 melanoma, 117%; with SN12C renal, 96.1%. Moreover, the growth is 95.9% in the assay on UO-31 renal; 101% in the assay on TK-10 renal; 107% in the assay with ACHN renal; 100% with CAKI-1 renal; 106% with A498 renal; 94.3% in the assay on CCRF-CEM leukemia. Moreover, the growth in the assay with MOLT-4 leukemia is 102%.
`CC(O)c1cc[cH-]c1.[Fe+2].c1cc[cH-]c1` (centres undefined): the growth in the assay on HCT-15 colon is 95.3%; in the assay with HT29 colon, 110%; in the assay with SNB-75 CNS, 92%; in the assay with SNB-19 CNS, 105%; in the assay on U251 CNS, 98.2%; in the assay on PC-3 prostate, 98.2%. The growth with SK-MEL-5 melanoma was 98.2%; in the assay on UACC-62 melanoma it was 108%; in the assay with LOX IMVI melanoma, 126%; with SK-MEL-28 melanoma, 112%; with SK-MEL-2 melanoma, 109%; with SN12C renal, 98.9%. The growth in the assay on UO-31 renal was 86.5%; in the assay with TK-10 renal it was 96%; with ACHN renal, 89.8%; with CAKI-1 renal, 88%; in the assay on A498 renal, 103%; in the assay on MOLT-4 leukemia, 89.3%.
For the molecule `Cc1ccc(S(=O)(=O)N/N=C2\CC3CCC2C3)cc1` (centres undefined), the growth is 96% in the assay with HCT-15 colon; 108% in the assay on HT29 colon; 85.7% in the assay with SNB-75 CNS; 101% in the assay with SNB-19 CNS; 96.8% in the assay on U251 CNS; 95.8% in the assay with PC-3 prostate. The growth in the assay on SK-MEL-5 melanoma was 99.8%; with UACC-62 melanoma, 103%; in the assay on LOX IMVI melanoma, 103%; with SK-MEL-28 melanoma it was 109%; with SK-MEL-2 melanoma it was 108%; in the assay with SN12C renal it was 99.9%. The growth in the assay with UO-31 renal is 93.9%; in the assay with TK-10 renal, 122%; with ACHN renal, 94.7%; in the assay with CAKI-1 renal, 101%; with A498 renal, 97.7%; in the assay with CCRF-CEM leukemia, 100%. The growth in the assay on MOLT-4 leukemia is 109%.
Regarding `COc1ccc(/C=C2\CCCC3=C2N=C2SC=NN2C3c2ccc(OC)c(OC)c2)cc1OC` (centres undefined), the growth in the assay on HCT-15 colon was 34.2%; in the assay with HT29 colon, 14.4%; with SNB-75 CNS it was 40.1%; in the assay on SNB-19 CNS it was 68.6%; in the assay on U251 CNS it was 30.2%; in the assay with PC-3 prostate it was 67.9%. In addition, the growth was 30.8% in the assay with SK-MEL-5 melanoma; 38.1% with UACC-62 melanoma; 9.24% (active) in the assay with LOX IMVI melanoma; 66% in the assay with SK-MEL-28 melanoma; 109% in the assay with SK-MEL-2 melanoma; 40.7% in the assay on SN12C renal. The growth in the assay on UO-31 renal was 40%; in the assay on TK-10 renal it was 60.9%; in the assay on ACHN renal, 37.4%; with CAKI-1 renal, 32.5%; in the assay on A498 renal it was 42.8%; with CCRF-CEM leukemia, 7.48% (active). The growth in the assay with MOLT-4 leukemia is 54.7%.
For `CC(=O)OC1/C=C\CC/C=C\C1` (centres undefined), the growth is 98% in the assay on HCT-15 colon; 109% in the assay on HT29 colon; 82.6% with SNB-75 CNS; 100% with SNB-19 CNS; 96.6% with U251 CNS; 96.4% in the assay with PC-3 prostate. For the same molecule, the growth in the assay on SK-MEL-5 melanoma was 98.8%; in the assay with UACC-62 melanoma, 101%; in the assay with LOX IMVI melanoma, 106%; with SK-MEL-28 melanoma, 111%; in the assay with SK-MEL-2 melanoma it was 109%; with SN12C renal, 95.8%. Also, the growth with UO-31 renal is 93.5%; with TK-10 renal it was 124%; with ACHN renal, 96.3%; with CAKI-1 renal, 99.2%; in the assay with A498 renal, 86.9%; in the assay with CCRF-CEM leukemia it was 103%. Besides, the growth in the assay with MOLT-4 leukemia was 116%.
For `CC(=O)Nc1ccc(C(=O)/C=C/c2ccc(N(C)C)cc2)cc1`, the growth with HCT-15 colon was 94.1%; in the assay with HT29 colon it was 91.3%; in the assay with SNB-75 CNS, 99.7%; in the assay on SNB-19 CNS, 109%; in the assay on U251 CNS, 93.9%; in the assay on PC-3 prostate it was 94.6%. Moreover, the growth in the assay on SK-MEL-5 melanoma is 98.7%; in the assay with UACC-62 melanoma it was 102%; in the assay with LOX IMVI melanoma, 96.1%; with SK-MEL-28 melanoma, 108%; with SK-MEL-2 melanoma it was 95.7%; in the assay on SN12C renal, 98.2%. Also, the growth in the assay with UO-31 renal was 74.5%; in the assay on TK-10 renal, 95.4%; with ACHN renal it was 103%; with CAKI-1 renal, 97%; in the assay on A498 renal it was 104%; with CCRF-CEM leukemia, 101%. Further, the growth in the assay on MOLT-4 leukemia was 99.2%.
In the case of `CC(=O)c1ccc2c(c1)c1ccccc1n2C`, the growth in the assay on HCT-15 colon is 102%; in the assay with HT29 colon it was 91.1%; in the assay on SNB-75 CNS, 82.5%; in the assay on SNB-19 CNS, 90.8%; with U251 CNS it was 94.8%; in the assay with PC-3 prostate, 89.2%. The growth with SK-MEL-5 melanoma was 103%; with UACC-62 melanoma, 83.2%; in the assay on LOX IMVI melanoma it was 97.1%; in the assay with SK-MEL-28 melanoma it was 107%; in the assay with SK-MEL-2 melanoma, 98.4%; in the assay with SN12C renal it was 92.1%. For the same molecule, the growth was 60.8% in the assay on UO-31 renal; 108% with TK-10 renal; 110% in the assay on ACHN renal; 73.5% in the assay with CAKI-1 renal; -85.3% (active) in the assay on A498 renal; 70.6% in the assay with CCRF-CEM leukemia.
`Cc1sc(NC(=O)c2ccc(C(C)(C)C)cc2)c(C(=O)O)c1C`: the growth in the assay on HCT-15 colon was 45.9%; in the assay with HT29 colon, 82%; in the assay on SNB-75 CNS, 85.5%; with SNB-19 CNS it was 51%; with U251 CNS, 17%; in the assay with PC-3 prostate, 53.7%. Besides, the growth in the assay with SK-MEL-5 melanoma was 73.3%; with UACC-62 melanoma, 98.4%; in the assay with LOX IMVI melanoma, 68.9%; in the assay on SK-MEL-28 melanoma it was 110%; in the assay with SK-MEL-2 melanoma, 103%; in the assay with EKVX NSCLC it was 51.1%. The growth is 89.9% in the assay with UO-31 renal; 68.4% in the assay with TK-10 renal; 38.8% in the assay with ACHN renal; 41.9% in the assay on CAKI-1 renal; 48.7% in the assay on CCRF-CEM leukemia; 50.3% with MOLT-4 leukemia.
